Screening results (PubChem)
This is one part of a sample in which hits are shown more often than they occur.
IMPase cell inh: IMPase inhibition in cells. 120,000 tested, under 10 active. CHO-M1 cells, IP1 accumulation, HTRF TR-FRET ratio. inhibition (IP1 accumulation), % at 46.1 µM. AID 901; active = well fitted curve in the direction sought with a large enough effect in the signal ratio, not every such curve was filed as active; inconclusive = small, poorly fitted or top-dose-only effect, or a change in a side signal; inactive = no such curve, though single readings can be large or run the other way; the % refers to the signal ratio;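 note: cells stimulated with carbachol in lithium chloride buffer; higher means more IMPase inhibition seen as more IP1 and lower FRET ratio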
Target sequence (P97697 whole entry, looked up): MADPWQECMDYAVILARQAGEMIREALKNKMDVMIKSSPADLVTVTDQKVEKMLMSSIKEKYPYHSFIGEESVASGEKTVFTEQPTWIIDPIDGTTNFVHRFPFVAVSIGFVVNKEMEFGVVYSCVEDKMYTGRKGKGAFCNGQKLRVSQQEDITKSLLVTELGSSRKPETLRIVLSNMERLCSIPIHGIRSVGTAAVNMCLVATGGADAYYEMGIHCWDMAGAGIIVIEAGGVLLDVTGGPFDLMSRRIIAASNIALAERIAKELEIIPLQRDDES
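In this qHTS, compounds (final up to 46 uM) act on CHO-M1 cells that are then activated through the M1 receptor with carbachol, in pH 7.4 buffer containing 50 mM LiCl, for 30 min. IP1 accumulation is quantified by the IP-One immunoassay.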
Lamin A splicing: modulators of lamin A splicing | Potency, µM (top dose mostly 46.1 µM), usual class: inhibitors | HeLa LMNA splicing GFP/RFP minigene ratio, 48 h | 200,000 tested, 0.01% active; active = well fitted inhibition curve with a large enough effect in the signal ratio, with a control signal flat, not every such curve was filed as active; inconclusive = small, poorly fitted or top-dose-only effect, or effect the other way, or a change in a side signal; the % refers to the signal ratio
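Read-out is the ratio of GFP to DsRed2 object intensity, acquired by 488 nm laser-scanning cytometry on HeLa lamin A-EGFP minigene reporter cells. Compound incubation 48 hrs at 37 °C in Opti-MEM with 2% FBS; DMSO 0.5% final.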
PNC assembly inh: blocks assembly of the perinucleolar compartment | PC3M PTB-GFP, PNC prevalence imaging, 16 h; active compounds read low | activity change (PNC), negative = inhibition, % at 10 µM | 140,000 tested, 3.1% active;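 active = readout at or below -70, meaning at least 70% loss of cells showing the perinucleolar compartment, a nuclear body marking cancer cells; inconclusive = readout between -30 and a set limit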
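Read-out is percentage of cells bearing a perinucleolar compartment, from automated 20x imaging of fixed, Hoechst-stained PC3M PTB-GFP cells. Cells were seeded 4 h, then exposed 16 h to compound (23 nl of library stock) in duplicate plates.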
Hits are given with their value; – = inactive; ? = inconclusive; · = no result given; [ ] = another dose, or the depositor's remark.

SMILES | IMPase cell inh | Lamin A splicing | PNC assembly inh
CCN(Cc1ccccc1)C(c1ccccn1)c1nnnn1C1CCCCC1 (stereo not given) | – | – | –
CCc1ccc(-c2nc(SCC(=O)NCC3CCCO3)c(-c3ccc(F)cc3)[nH]2)cc1 (stereo not given) | – | · | ·
COc1cc(Cl)c(C)cc1NC(=O)c1sc2nc3n(c(=O)c2c1C)CCCCC3 | · | – | ·
CCOC(=O)c1ccc(NS(=O)(=O)c2cn(C)c(C)n2)cc1 | · | – | ·
Cc1ccccc1-n1c(SCc2c(C)noc2C)nnc1-c1ccncc1 | – | – | -83
Cc1cc(=O)oc2cc(OCC(=O)N3CC(C)OC(C)C3)ccc12 (stereo not given) | – | – | –
CCC(C)c1ccccc1NC(=O)C1CCCO1 (stereo not given) | – | – | ?
O=C(CCCOc1ccccc1)Nc1nncs1 | – | – | –
O=C(CSc1n[nH]c(=O)n1-c1cccnc1)N1CCOCC1 | · | – | ·
O=C(c1ccccc1)c1ccccc1C(=O)N1CCN(C(=O)c2ccccc2)CC1 | · | – | ·
O=C(Nc1ccc(Cn2cccn2)cc1)c1ccc(COc2ccc(Br)cc2)cc1 | – | – | ?
CC(=O)Nc1nc2c(c3c1c(=O)oc1ccccc13)CC(C)CC2 (stereo not given) | – | – | -100
CC1(C)Cc2nc3sc4c(N(CCO)CCO)ncnc4c3cc2CO1 | – | – | –
Cc1nc(-c2ccc(F)cc2)sc1CCNC(=O)c1ccccc1C(F)(F)F | · | – | ·
CCOC(=O)c1cnc(SCc2nc(N)nc(Nc3ccccc3)n2)nc1N | – | – | -123
Cc1ccc2c(c1)N(C(=O)NCc1ccccc1)CCO2 | · | – | ·
N#Cc1c(-n2ncnc2-c2ccc(Br)cc2)sc2c1CCCCC2 | – | · | ·
Cc1ccc(-c2nc3cc(Cl)ccc3o2)cc1 | – | ? | ?
Nc1ccc(S(=O)(=O)c2ccc(N)c(N)c2)cc1 | · | – | ·
O=C(NNC1=NC2(CCCC2)Cc2ccccc21)c1cccnc1 | · | – | ·
Cc1ccc(C(=O)Nc2ccc3c4c(cccc24)CC3)cc1[N+](=O)[O-] | – | – | -81
COc1ccccc1NC(=O)Cn1cnc2sc(C)c(S(=O)(=O)N3CCCCC3)c2c1=O | · | – | -113
CCN(CC)c1ccc2cc(-c3nnc(-c4ccncc4)o3)c(=O)oc2c1 | – | ? | -119
COc1ccc(-c2nc3ccccc3n2Cc2ccc(Cl)cc2)cc1 | – | · | ·
COc1ccccc1N1CCN(C(=O)c2cc3c(=O)n(C)c4ccccc4c3n2C)CC1 | – | – | -88
SMILES | IMPase cell inh | Lamin A splicing | PNC assembly inh
Cc1ccc(S(=O)(=O)CCC(=O)OCc2ccc(Cl)c(Cl)c2)cc1 | – | – | -112
O=C(CN1CCC(NC(=O)c2ccc(Br)cc2)CC1)NCc1cccs1 | · | – | ·
COC(=O)C1C/C(=N\NS(=O)(=O)c2ccc(C)cc2)c2sccc2C1 (stereo not given) | · | – | ?
N=c1n(CCN2CCCC2)c2ccccc2n1CC(O)c1ccco1 (stereo not given) | – | – | -92
CC(=O)Nc1cccc(OCC(=O)Nc2ccc(F)cc2)c1 | – | – | –
Cc1cc(=O)[nH]c(=S)n1-c1ccccc1 | – | – | -122
CC(=O)Nc1nc2c(c3c1c(=O)oc1ccccc13)CCCC2 | – | – | ?
Cc1ccc(/C=c2\s/c(=C(/C#N)C(=O)N3CCCC3)n(Cc3ccco3)c2=O)s1 | – | – | -89.9
C/C(=C(/CCO)SSC[C@@H]1CCCO1)N(C=O)Cc1cnc(C)nc1N | – | – | ·
O=C(CSc1nc2ccccc2c(=O)n1CCCO)NCc1ccccc1 | – | – | –
O=C(/C=C\c1ccccc1)NC1CC(=O)N(c2ccccc2)C1 (stereo not given) | · | – | ·
COc1ccc(F)cc1S(=O)(=O)Nc1ccc2c(c1)CCCN2C(=O)c1cccs1 | · | – | ·
N/C(CN1CCCC1=O)=N\OC(=O)c1ccccc1Cl | – | – | -87
CCC(OC(=O)c1cccs1)C(=O)NCc1ccco1 (stereo not given) | – | – | -101
COc1ccc(C(CNC(=O)c2oc3ccc(C)cc3c2C)N2CCOCC2)cc1 (stereo not given) | · | – | ·
CNS(=O)(=O)c1cccc(C(=O)Nc2cccnc2)c1 | – | – | –
CN(C)c1cccc(C(=O)Nc2ccc3nc4n(c(=O)c3c2)CCCCC4)c1 | – | – | ?
Cc1cc2ccccc2c(=O)n1CC(=O)N(C)c1ccc(F)cc1 | – | – | ?
CCOc1ccc(NC(=O)Cc2ccc(NC(=O)N3CCCCc4ccccc43)cc2)cc1 | · | – | ·
COc1ccc(-c2csc(NC(=O)COc3ccc(N(C)S(=O)(=O)c4ccc(C)cc4)cc3)n2)cc1 | · | ? | –
CCN(CC(=O)NC(C)C)Cc1nc2c(Br)cc(Br)cc2c(=O)[nH]1 | · | – | ·
CC(C)C(NC(=O)CSc1ccc(Cl)cc1)C(C)C | – | – | -83
CC(C)(C)CC(=O)NCC(c1ccc2c(c1)OCO2)N1CCN(c2ccccc2)CC1 (stereo not given) | · | – | ·
CCOc1ccccc1-c1c2cc(O)c(=O)cc-2oc2cc(O)c(O)cc12 | ? | – | -83
Cn1c(SCC(=O)NC2CCCCC2)nnc1-c1cc2cc(Cl)ccc2o1 | – | – | –
SMILES | IMPase cell inh | Lamin A splicing | PNC assembly inh
Cc1ccc(C(C)C)c(OCc2ccc(C(=O)Nc3ccc(S(N)(=O)=O)cc3C)o2)c1 | – | · | ·
CC1(C)C(=O)OC(c2cccn2-c2ccc([N+](=O)[O-])cc2)C(C)(C)C1=O (stereo not given) | – | – | –
CCOC(=O)CSc1nc2cc3c(cc2c(=O)n1CCCCCC(=O)NCc1ccc2c(c1)OCO2)OCO3 | · | – | ·
O=C(COc1ccc(Cl)cc1)NCc1nnc2c3ccccc3c(-c3ccccc3)nn12 | – | ? | -108
CCC1=NN=C(c2ccc(F)cc2)C(c2c[nH]c3ccccc23)N1O (stereo not given) | – | ? | -100
COc1ccc(-n2c(-c3ccc(Br)cc3)c[n+]3c2CCc2ccccc2-3)cc1 | · | ? | -134
COn1c(SC(C)C)nc2ccccc2c1=O | – | – | –
Cc1cc(Cl)c(S(=O)(=O)Nc2ccon2)cc1OCC(=O)NC1CCCCC1 | –[1.84 µM] | – | ?
CC1(C)NC(=O)N(CCCCOc2cccc(C(F)(F)F)c2)C1=O | – | ? | ?
CCOC(=O)c1ccc(NCCOC)c([N+](=O)[O-])c1 | · | – | ·
Cc1cc(C)cc(C(=O)OCC(=O)Nc2cccc(S(=O)(=O)NC3=NCCCCC3)c2)c1 | · | ? | -96
O=C(NC(=S)Nc1ccccn1)c1ccco1 | – | ? | –
Cc1ccc(OCC(=O)Nc2ccc(F)cc2)cc1C | – | – | -100
CCC(=O)Nc1sc2c(c1C(N)=O)CCC2 | – | – | -100
O=C(NCc1ccccc1)c1c(O)c2cccc3c2n(c1=O)CCC3 | – | – | –
COCCN1C(=O)c2ccc(C(=O)Nc3nccs3)cc2C1=O | – | – | -111
CCC(C)NC(=O)C1CCCN1S(=O)(=O)c1ccc(Cl)cc1 (stereo not given) | – | – | -119
COc1ccc(-c2cnnn2-c2ccc(NC(=O)c3ccccc3OC)cc2)cc1 | · | – | ·
